From article PMC7862700, “An all-to-all approach to the identification of sequence-specific readers for epigenetic DNA modifications on cytosine”

Experiments:
Test in all cases: DAPPL (digital affinity profiling via proximity ligation, sequencing); 10 mM Tris-HCl pH 7.5, 50 mM NaCl, 1 mM DTT, 4% glycerol, room temperature, 30 min; GST-TFs on glutathione beads, 16-mer random dsDNA library, 0.1% formaldehyde crosslink after washing; high values mean tight binding
FLI1 = molecular target: T1, FLI1 (Homo sapiens, UniProt Q01543 1-452); settings: protein: recombinant; tags: N-terminal GST; dsDNA, one strand shown
T1 sequence: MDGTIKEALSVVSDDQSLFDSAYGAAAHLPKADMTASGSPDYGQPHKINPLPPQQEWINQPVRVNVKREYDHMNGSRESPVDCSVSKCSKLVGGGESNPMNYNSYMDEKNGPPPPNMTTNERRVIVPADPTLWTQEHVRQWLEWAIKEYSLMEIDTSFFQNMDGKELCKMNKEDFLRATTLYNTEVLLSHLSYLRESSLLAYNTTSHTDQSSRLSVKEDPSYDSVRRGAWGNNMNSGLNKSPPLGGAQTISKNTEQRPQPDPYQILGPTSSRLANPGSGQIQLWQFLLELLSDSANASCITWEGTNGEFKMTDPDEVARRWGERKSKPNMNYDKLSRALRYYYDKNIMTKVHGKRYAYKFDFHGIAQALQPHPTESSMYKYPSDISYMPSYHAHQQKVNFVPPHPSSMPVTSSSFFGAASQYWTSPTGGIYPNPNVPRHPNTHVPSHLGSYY
Method in brief: (§1)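 Human transcription factors carrying a GST fusion were produced in yeast, bound to glutathione beads, tagged with DNA barcodes and pooled together with a tag-only sample. Each pool was held with 200 nmole of a random double-stranded 16-mer DNA library in Tris/NaCl/DTT/glycerol buffer for 30 min at room temperature, then washed, crosslinked in 0.1% formaldehyde, proximity-ligated with BsaI/T4 ligase (1 h, 37 °C), PCR-amplified and sequenced on an Illumina NextSeq500. Binding signal is the read frequency of each hexamer for a given factor divided by its frequency in the tag-only sample.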

ELK1 = molecular target: T2, ELK1 (Homo sapiens, UniProt P19419 1-428); settings: protein: recombinant; tags: N-terminal GST; dsDNA, one strand shown
T2 sequence: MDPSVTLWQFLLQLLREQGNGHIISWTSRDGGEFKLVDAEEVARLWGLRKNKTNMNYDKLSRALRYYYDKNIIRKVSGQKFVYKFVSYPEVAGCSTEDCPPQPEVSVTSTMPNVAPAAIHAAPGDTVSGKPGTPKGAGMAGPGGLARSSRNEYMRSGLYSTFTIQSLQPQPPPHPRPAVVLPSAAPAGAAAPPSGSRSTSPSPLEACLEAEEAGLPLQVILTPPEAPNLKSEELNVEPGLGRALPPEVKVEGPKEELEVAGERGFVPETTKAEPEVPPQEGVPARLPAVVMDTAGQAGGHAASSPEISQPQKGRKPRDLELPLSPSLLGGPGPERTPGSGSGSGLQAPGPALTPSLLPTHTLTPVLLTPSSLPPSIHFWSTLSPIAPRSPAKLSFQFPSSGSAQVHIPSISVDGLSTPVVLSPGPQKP
Method in brief: as §1

GABPA = molecular target: T3, GABPA (Homo sapiens, UniProt Q06546 1-454); settings: protein: recombinant; tags: N-terminal GST; dsDNA, one strand shown
T3 sequence: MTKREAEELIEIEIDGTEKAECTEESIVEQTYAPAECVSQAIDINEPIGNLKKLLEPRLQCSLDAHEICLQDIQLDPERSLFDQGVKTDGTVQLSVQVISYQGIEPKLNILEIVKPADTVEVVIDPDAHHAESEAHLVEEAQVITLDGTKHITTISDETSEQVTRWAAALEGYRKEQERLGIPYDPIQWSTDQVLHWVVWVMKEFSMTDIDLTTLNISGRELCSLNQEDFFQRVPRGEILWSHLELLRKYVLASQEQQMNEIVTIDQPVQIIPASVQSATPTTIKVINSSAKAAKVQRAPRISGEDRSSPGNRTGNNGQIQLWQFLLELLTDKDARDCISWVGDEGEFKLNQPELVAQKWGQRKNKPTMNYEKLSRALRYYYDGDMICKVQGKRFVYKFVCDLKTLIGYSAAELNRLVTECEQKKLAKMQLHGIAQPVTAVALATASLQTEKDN
Method in brief: as §1

ERG = molecular target: T4, ERG (Homo sapiens, UniProt P11308 1-479); settings: protein: recombinant; tags: N-terminal GST; dsDNA, one strand shown
T4 sequence: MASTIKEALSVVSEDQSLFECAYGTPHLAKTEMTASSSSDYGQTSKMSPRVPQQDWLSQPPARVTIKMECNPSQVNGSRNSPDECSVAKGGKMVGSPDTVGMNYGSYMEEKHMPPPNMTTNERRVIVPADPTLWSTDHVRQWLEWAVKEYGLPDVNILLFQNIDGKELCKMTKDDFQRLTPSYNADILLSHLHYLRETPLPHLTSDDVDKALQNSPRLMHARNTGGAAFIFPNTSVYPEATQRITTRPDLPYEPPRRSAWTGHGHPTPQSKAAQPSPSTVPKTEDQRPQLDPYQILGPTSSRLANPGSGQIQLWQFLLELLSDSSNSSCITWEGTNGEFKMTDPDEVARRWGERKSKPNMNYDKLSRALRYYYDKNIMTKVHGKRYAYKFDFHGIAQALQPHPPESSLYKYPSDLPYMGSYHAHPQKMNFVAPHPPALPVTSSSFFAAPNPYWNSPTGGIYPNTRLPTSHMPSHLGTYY
Method in brief: as §1

ELF1 = ELF1 (Homo sapiens, UniProt P32519 1-619); settings: protein: recombinant; tags: N-terminal GST; dsDNA, one strand shown
Method in brief: as §1

EHF = molecular target: T5, EHF (Homo sapiens, UniProt Q9NZC4 1-300); settings: protein: recombinant; tags: N-terminal GST; dsDNA, one strand shown
T5 sequence: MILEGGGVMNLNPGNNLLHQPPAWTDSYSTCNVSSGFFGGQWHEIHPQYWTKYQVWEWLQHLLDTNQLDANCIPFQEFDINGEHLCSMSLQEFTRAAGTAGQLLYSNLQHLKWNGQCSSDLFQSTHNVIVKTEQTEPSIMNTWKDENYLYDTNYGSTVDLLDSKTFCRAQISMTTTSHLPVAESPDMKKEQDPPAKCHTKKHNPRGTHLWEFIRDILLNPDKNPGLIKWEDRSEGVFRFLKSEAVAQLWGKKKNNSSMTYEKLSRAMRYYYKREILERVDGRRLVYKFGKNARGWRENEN
Method in brief: as §1

SPI1 = SPI1 (Homo sapiens, UniProt P17947 1-270); settings: protein: recombinant; tags: N-terminal GST; dsDNA, one strand shown
Method in brief: as §1

SPIB = SPIB (Homo sapiens, UniProt Q01892 1-262); settings: protein: recombinant; tags: N-terminal GST; dsDNA, one strand shown
Method in brief: as §1

ELK3 = molecular target: T6, ELK3 (Homo sapiens, UniProt P41970 1-407); settings: protein: recombinant; tags: N-terminal GST; dsDNA, one strand shown
T6 sequence: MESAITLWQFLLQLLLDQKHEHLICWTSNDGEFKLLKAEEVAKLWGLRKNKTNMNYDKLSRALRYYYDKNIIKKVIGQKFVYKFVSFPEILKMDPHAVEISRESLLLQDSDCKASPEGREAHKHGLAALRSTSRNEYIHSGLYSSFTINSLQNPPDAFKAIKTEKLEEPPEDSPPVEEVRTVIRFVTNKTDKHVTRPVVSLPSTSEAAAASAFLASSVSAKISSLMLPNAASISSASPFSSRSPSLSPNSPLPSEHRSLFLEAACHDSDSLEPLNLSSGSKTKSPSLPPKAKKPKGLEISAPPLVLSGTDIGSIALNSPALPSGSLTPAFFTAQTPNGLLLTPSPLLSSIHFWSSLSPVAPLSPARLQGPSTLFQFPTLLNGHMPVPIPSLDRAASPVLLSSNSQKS
Method in brief: as §1

FEV = molecular target: T7, FEV (Homo sapiens, UniProt Q99581 1-238); settings: protein: recombinant; tags: N-terminal GST; dsDNA, one strand shown
T7 sequence: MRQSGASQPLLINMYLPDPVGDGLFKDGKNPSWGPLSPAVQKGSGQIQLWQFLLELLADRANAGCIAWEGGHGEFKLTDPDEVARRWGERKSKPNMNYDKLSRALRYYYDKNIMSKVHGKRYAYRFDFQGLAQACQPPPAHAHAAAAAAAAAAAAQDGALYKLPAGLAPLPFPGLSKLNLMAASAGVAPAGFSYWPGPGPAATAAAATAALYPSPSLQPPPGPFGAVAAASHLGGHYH
Method in brief: as §1

ETV5 = ETV5 (Homo sapiens, UniProt P41161 1-510); settings: protein: recombinant; tags: N-terminal GST; dsDNA, one strand shown
Method in brief: as §1

HSF1 = HSF1 (Homo sapiens, UniProt Q00613 1-529); settings: protein: recombinant; tags: N-terminal GST; chain copies: 3; dsDNA, one strand shown
Method in brief: as §1

SPIC = molecular target: T8, SPIC (Homo sapiens, UniProt Q8N5J4 1-248); settings: protein: recombinant; tags: N-terminal GST; dsDNA, one strand shown
T8 sequence: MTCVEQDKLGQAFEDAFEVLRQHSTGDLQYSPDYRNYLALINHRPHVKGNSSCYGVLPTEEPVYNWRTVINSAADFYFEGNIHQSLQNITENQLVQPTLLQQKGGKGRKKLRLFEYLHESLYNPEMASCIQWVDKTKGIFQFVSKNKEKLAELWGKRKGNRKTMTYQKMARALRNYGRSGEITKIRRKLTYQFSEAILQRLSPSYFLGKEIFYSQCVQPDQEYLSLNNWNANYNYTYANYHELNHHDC
Method in brief: as §1

ELF4 = ELF4 (Homo sapiens, UniProt Q99607 1-663); settings: protein: recombinant; tags: N-terminal GST; dsDNA, one strand shown
Method in brief: as §1

ELK4 = molecular target: T9, ELK4 (Homo sapiens, UniProt P28324-2 1-405); settings: protein: recombinant; tags: N-terminal GST; dsDNA, one strand shown
T9 sequence: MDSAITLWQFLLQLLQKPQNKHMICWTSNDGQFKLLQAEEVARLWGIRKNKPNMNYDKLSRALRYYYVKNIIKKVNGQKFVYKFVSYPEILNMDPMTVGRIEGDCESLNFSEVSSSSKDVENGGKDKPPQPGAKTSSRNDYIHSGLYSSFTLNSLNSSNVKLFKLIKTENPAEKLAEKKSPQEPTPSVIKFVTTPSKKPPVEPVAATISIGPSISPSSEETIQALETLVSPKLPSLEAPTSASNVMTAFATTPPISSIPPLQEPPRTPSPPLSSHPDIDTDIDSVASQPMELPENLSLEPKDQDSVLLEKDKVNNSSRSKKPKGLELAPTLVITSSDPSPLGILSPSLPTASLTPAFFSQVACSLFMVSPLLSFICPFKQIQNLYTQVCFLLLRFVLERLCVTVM
Method in brief: as §1

ETV2 = molecular target: T10, ETV2 (Homo sapiens, UniProt O00321 1-342); settings: protein: recombinant; tags: N-terminal GST; dsDNA, one strand shown
T10 sequence: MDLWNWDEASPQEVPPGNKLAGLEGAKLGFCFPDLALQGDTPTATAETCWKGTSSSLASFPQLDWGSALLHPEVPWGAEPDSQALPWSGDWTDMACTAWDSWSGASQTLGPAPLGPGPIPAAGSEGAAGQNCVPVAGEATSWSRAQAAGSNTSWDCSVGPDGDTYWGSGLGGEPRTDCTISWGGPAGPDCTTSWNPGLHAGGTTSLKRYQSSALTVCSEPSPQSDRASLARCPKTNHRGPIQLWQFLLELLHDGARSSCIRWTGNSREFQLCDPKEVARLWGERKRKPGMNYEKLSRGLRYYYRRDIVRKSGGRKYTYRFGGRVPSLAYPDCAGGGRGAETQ
Method in brief: as §1

ELF3 = molecular target: T11, ELF3 (Homo sapiens, UniProt P78545 1-371); settings: protein: recombinant; tags: N-terminal GST; dsDNA, one strand shown
T11 sequence: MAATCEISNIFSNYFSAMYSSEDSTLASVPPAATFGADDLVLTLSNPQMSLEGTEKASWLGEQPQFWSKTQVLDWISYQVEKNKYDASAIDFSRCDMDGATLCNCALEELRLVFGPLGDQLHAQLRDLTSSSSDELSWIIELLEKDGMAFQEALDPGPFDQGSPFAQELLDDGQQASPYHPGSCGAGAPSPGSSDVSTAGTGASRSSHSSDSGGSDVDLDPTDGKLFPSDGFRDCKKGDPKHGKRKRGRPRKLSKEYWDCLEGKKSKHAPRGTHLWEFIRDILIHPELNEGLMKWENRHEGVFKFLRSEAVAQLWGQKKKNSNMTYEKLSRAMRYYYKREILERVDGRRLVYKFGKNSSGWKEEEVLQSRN
Method in brief: as §1

CRX = CRX (Homo sapiens, UniProt O43186 1-299); settings: protein: recombinant; tags: N-terminal GST; dsDNA, one strand shown
Method in brief: as §1

ETV1 = ETV1 (Homo sapiens, UniProt P50549 1-477); settings: protein: recombinant; tags: N-terminal GST; dsDNA, one strand shown
Method in brief: as §1

Chain of ELF4 (Q99607 whole entry): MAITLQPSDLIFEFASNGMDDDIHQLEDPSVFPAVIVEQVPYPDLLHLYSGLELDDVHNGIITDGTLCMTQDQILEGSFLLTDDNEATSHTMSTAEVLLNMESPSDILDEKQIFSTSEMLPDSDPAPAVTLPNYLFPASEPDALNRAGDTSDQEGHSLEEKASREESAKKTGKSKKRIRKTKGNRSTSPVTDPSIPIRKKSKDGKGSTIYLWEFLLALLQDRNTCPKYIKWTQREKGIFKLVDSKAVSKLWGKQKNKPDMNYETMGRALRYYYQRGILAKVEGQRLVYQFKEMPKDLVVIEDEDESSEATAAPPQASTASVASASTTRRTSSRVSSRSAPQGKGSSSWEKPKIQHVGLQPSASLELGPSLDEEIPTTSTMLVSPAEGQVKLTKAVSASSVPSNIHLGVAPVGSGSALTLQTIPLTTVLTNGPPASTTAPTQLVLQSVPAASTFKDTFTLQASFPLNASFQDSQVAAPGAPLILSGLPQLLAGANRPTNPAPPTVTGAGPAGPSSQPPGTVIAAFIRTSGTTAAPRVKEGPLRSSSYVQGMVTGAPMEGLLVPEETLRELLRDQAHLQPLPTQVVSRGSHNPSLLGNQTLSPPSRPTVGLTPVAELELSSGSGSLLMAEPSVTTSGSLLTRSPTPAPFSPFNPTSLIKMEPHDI
Chain of SPIB (Q01892 whole entry): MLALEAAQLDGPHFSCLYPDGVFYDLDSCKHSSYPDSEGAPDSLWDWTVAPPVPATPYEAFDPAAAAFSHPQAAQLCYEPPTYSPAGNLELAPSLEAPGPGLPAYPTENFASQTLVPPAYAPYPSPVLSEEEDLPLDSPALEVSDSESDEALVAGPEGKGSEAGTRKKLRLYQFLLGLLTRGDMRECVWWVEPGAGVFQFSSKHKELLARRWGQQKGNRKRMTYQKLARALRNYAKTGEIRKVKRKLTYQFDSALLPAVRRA
Chain of ETV1 (P50549 whole entry): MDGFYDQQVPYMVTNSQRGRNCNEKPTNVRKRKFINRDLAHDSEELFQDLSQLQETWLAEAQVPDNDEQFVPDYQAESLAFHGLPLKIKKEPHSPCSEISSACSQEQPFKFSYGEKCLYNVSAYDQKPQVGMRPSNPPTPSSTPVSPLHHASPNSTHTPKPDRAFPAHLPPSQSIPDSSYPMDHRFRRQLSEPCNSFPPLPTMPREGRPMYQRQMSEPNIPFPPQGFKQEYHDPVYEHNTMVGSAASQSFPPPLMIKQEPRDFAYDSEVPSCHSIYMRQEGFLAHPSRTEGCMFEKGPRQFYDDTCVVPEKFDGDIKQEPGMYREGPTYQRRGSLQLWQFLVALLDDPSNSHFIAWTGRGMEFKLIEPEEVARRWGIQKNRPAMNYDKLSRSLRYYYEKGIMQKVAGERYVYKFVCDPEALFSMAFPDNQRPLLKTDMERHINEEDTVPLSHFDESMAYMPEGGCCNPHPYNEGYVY
Chain of HSF1 (Q00613 whole entry): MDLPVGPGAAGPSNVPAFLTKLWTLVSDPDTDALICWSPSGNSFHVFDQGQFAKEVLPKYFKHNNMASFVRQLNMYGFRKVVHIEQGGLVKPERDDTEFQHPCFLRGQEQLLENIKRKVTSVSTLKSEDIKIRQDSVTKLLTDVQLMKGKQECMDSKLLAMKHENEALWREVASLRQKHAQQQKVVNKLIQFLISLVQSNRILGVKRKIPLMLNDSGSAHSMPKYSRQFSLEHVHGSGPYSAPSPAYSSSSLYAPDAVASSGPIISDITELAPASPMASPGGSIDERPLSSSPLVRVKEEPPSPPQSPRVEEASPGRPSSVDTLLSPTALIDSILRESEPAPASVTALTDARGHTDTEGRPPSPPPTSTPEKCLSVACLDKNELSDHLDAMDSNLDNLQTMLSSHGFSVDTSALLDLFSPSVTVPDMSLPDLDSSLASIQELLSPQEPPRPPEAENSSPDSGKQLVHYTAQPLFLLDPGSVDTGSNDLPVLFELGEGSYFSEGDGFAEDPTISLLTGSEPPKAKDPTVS
Chain of ETV5 (P41161 whole entry): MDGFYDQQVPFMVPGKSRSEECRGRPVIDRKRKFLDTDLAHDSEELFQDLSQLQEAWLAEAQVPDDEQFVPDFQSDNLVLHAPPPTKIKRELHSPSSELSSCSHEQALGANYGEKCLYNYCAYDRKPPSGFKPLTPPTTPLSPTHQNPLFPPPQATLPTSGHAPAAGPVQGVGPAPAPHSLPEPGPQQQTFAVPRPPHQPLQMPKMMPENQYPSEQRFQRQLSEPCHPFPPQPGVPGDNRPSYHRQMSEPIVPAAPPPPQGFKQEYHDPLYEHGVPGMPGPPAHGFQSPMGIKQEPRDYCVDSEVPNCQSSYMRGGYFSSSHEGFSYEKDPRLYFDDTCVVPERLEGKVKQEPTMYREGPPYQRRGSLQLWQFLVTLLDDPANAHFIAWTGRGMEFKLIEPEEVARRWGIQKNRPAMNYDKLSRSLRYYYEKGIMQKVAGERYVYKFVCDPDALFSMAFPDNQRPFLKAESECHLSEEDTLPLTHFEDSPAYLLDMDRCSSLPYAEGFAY
Chain of ELF1 (P32519 whole entry): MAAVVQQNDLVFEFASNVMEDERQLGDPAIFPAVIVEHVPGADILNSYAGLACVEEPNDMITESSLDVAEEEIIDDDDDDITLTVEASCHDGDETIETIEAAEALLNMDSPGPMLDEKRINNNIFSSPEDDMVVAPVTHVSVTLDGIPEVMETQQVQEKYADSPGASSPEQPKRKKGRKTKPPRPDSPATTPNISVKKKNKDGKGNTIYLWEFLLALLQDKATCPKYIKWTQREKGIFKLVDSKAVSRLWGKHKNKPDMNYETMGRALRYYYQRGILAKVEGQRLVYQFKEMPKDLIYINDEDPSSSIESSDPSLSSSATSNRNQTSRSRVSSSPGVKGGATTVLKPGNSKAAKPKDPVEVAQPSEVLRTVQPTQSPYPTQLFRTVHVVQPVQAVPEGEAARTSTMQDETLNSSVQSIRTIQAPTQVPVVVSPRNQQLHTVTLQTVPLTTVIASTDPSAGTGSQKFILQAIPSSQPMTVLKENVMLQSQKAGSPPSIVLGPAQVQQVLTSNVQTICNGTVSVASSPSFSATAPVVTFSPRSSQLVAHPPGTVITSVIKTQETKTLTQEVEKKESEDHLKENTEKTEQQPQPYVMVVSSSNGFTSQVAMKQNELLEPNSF
Chain of CRX (O43186 whole entry): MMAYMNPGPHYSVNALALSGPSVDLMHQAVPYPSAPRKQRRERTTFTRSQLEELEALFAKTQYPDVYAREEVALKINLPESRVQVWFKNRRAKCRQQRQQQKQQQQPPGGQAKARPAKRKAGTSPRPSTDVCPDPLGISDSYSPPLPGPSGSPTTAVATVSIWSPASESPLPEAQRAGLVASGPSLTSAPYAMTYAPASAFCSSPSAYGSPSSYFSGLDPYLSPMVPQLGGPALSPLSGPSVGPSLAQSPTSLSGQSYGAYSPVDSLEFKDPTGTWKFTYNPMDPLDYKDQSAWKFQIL

## TCTCTA
FLI1
  binding signal: 1.21 fold enrichment (6-mer frequency, TF over GST control)
ELK1
  binding signal: 1.31 fold enrichment (6-mer frequency, TF over GST control)
GABPA
  binding signal: 1.23 fold enrichment (6-mer frequency, TF over GST control)
ERG
  binding signal: 1.36 fold enrichment (6-mer frequency, TF over GST control)
ELF1
  binding signal: 1.36 fold enrichment (6-mer frequency, TF over GST control)
EHF
  binding signal: 1.34 fold enrichment (6-mer frequency, TF over GST control)
SPI1
  binding signal: 1.26 fold enrichment (6-mer frequency, TF over GST control)
SPIB
  binding signal: 1.33 fold enrichment (6-mer frequency, TF over GST control)
ELK3
  binding signal: 1.22 fold enrichment (6-mer frequency, TF over GST control)
FEV
  binding signal: 1.32 fold enrichment (6-mer frequency, TF over GST control)
ETV5
  binding signal: 1.21 fold enrichment (6-mer frequency, TF over GST control)
HSF1
  binding signal: 1.74 fold enrichment (6-mer frequency, TF over GST control)
SPIC
  binding signal: 1.38 fold enrichment (6-mer frequency, TF over GST control)
ELF4
  binding signal: 1.25 fold enrichment (6-mer frequency, TF over GST control)
ELK4
  binding signal: 1.22 fold enrichment (6-mer frequency, TF over GST control)
ETV2
  binding signal: 1.24 fold enrichment (6-mer frequency, TF over GST control)
ELF3
  binding signal: 1.28 fold enrichment (6-mer frequency, TF over GST control)
CRX
  binding signal: 1.56 fold enrichment (6-mer frequency, TF over GST control)
ETV1
  binding signal: 1.2 fold enrichment (6-mer frequency, TF over GST control)
